Results: the supplement of paper PMC6555819

Tested on: VDR:RXRa (NR concentration 270 nM, RXRa partner concentration 90 nM)
Assay: PBM binding z-score (relative to random genomic background probes); higher = stronger binding; sequences stand for … in GC…GCGATTGACAGCGTAGAATGAAGG
Procedure: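 Protein-binding microarray (Agilent 4x180K custom design, double-stranded 60-nt probes: 5' GC cap, 34-nt variable region, 24-nt constant primer region; full probe sequence given). Purified or IVT nuclear receptor:RXRα heterodimers (3:1 NR:RXRα, mostly 270:90 nM) or homodimers were incubated for 1 h in PBS with 2% milk and no ligand, then detected with Alexa488 antibodies. Fluorescence from o1-orientation probes (~5 replicates averaged) was converted to z-scores against 500 random hg19 background probes. Variable regions are seed direct-repeat (DR0–DR5) sites, all their single-nucleotide variants and half-site ablations.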

Row | Sequence | PBM binding z-score
1 | CCTACTGGGCCACCAAAGGTCATTGATTCAGTGA | 4.13
2 | GCTTATAGGTAATACAAGGTGAAAGTCCGATTGT | 0.401
3 | ACAGACGGGTGATGAAGGTAACTCAGGCTATCAT | 0.177
4 | TCCTGTAGATCAAAGGTTAAGAAAGCCGAAGCCT | 1.44
5 | CCTCGGAGGACAACAGGAGGGCAGAGCTGCCAGA | -0.641
6 | CGAACTAGGTCAGAACAGGTCAGTGAAGGATGAT | 2.68
7 | CAAACTAGGTCACGAATGGTCAAAGTCGAATGAC | 3.05
8 | AGTCAAAGTTCATCTAGGTAACGTATGATATGCT | 4.91
9 | CCGACTGGGGCAGAAAGCTTACCATACCATCCGG | -0.904
10 | CAAACTTGGTCAAGGTCAAAGTCGGTTTGTGCCA | 4.47
11 | ATATATAGGTTATCGGGTCATTCAGTTTGCGCAT | 5.37
12 | AGAATTAGGTTATACGTAGATCAGGGAAGAAAGT | 0.22
13 | AGTCATAGTTCATCTAGGTAACGTAAGATATGCT | 2.54
14 | CGTCAAAGTTCAACTAAGGAAACGTAAAGCACGC | 4.16
15 | CCTAGCAGGCCATTCTGGGTCACTCAAGGCTTGA | 1.04
16 | TCTTGTAGAGCAATAGAGGTTAAGAAAGTGCGCT | 1.18
17 | CCGATTGGGGCAGAAAGGTTACCATACCATCCGG | 0.707
18 | CCGAGTAGGTTATGGGGCAGTCAGGCAACGGTGA | -0.397
19 | CCTGCTAGGTCAATGGTCAGCGAAAGCAGCTCGC | 0.881
20 | TGGAGTAGGTTAGGGGCATTCAGAATGGCGTCGA | 1.05

Row | Sequence | PBM binding z-score
21 | TCATATAGGTAAAGGTGAACGTCGAACGATATGA | 0.748
22 | GCTTGTAGGTCAAGGTTAAGAAAGACTAAGCTAA | 2.3
23 | CGGACTAGGTCATCCAGGACAGTGAATACATTGA | 4.36
24 | ATCGAAAGTTCGAAGGTGAGTATACCCACCCGAA | 1.29
25 | AGAATGAGGTTATACGTAGATCTGGGAAGAAAGT | 1.07
26 | TCTGCTAGGTCAGTTGGTCAGCTATCGAGCTGCC | 0.206
27 | CGTTAAAGTTCAACTAAGGTAACGTAAAGCACGC | 4.58
28 | TCATAAAGGTAAACAGGTGAAAGTCCGTAAGTTA | 1.64
29 | GCTAGCAGGGCATTTGGGTCACTCAATGACGGGC | 2.15
30 | GGTAGCAGGCCATTTGGGTCACTCAATGACGGGC | 1.14
31 | TCATATAGGTAATATAGGTGAAAGTCGGCATCTA | 0.836
32 | CCTACTGGGCCAAAAAGATCATTGATGCCGATAA | -0.303
33 | TGAATGGGGTTAAAGATCAGGGAACGTGGCGTCG | 3.29
34 | CAAACAAGGTCAAGGTCAAAGTCGGTTTGTGCCA | 6.23
35 | ATCGAAAGCTCGTGAGGTGAGTATACAGAAAGGC | -0.256
36 | TCAATTAGTTGATTAGGGCAACCGAAACAGCGGA | 0.35
37 | CAAACTAGGTCACCGGAAGGTAAAAGTCCGCATG | 2.84
38 | GCTTGTAGATCAAGGTGAAGAAAGACTAAGCTAA | -0.394
39 | CGTACTAGGTCAGAACAGGACAGTGAAGGATGAT | 0.861
40 | ATCGAAAGGTCGTGAGGTGAGTATGCAGAAAGGC | 3.57
